# SARS 3CLpro inh = SARS-CoV 3CLpro protease inhibition; AID 1706; hit rate 0.14% among 290,000; recombinant SARS-CoV 3CLpro, quenched FRET peptide cleavage; P0C6X7; inhibition, % at 6 µM; in the data active = inhibition above about 12%
# RN4220 kill = kills Staphylococcus aureus RN4220; hit rate 0.33% among 330,000; inhibition, % (concentration not given with the values); S. aureus RN4220 growth, OD600, 16 h; in the data active = inhibition above about 85%;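 note: plate controls were untreated cells for no effect and reference antibiotic for full effect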
# Sa ugtP lethal = compounds lethal to S. aureus RN4220 ugtP deletion mutant. OD600 growth, 16 h. growth inhibition, % (concentration not given with the values). hit rate 0.54% among 330,000. AID 1259309; in the data active = growth inhibition above about 68%;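 note: plate controls were untreated wells for no effect and antibiotic for full effect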
# DUSP3 inh = DUSP3 (human) phosphatase inhibition; hit rate 0.52% among 290,000; AID 1654; P51452; recombinant VHR phosphatase, pNPP absorbance; inhibition, % at 13.3 µM; in the data active = inhibition above about 50%
# PrPC TRFRET = cell surface PrPC inhibition, primary TR-FRET screen | P04156 | TR-FRET read-out | inhibition, % at 13.8 µM | hit rate 0.43% among 370,000 | AID 720596; in the data active = inhibition above about 24%; note: 0% = median of the test wells and 100% = reference compound wells
# BJeLR viability = kills HRASV12-expressing BJeLR cells; inhibition, % (no concentration beside the values); hit rate 0.17% among 300,000; BJeLR (HRASV12) viability, CellTiter-Glo ATP luminescence, 48 h; in the data active = inhibition above about 50%
# PrPC confirm = cell surface PrPC inhibition, TR-FRET confirmation. inhibition, % at 13.8 µM. cell surface PrPC level. hit rate 65% among 1,500. shares compounds with PrPC TRFRET. AID 743200; in the data active = inhibition above about 25%
# LD9 tox = kills or reduces viability of LD9 cells in PrPc counter-screen. shares compounds with PrPC TRFRET. LD9 cells cytotoxicity, luminescence viability. hit rate 29% among 1,500. inhibition, % at 13.8 µM; in the data active = inhibition above about 9.5%
# The depositor's hits bear a star; . = not tested or not shown. In the library only some 1.4% were active in any assay of this set; here they are far more common.
SMILES,SARS 3CLpro inh,RN4220 kill,Sa ugtP lethal,DUSP3 inh,PrPC TRFRET,BJeLR viability,PrPC confirm,LD9 tox
CCC(C)NC(=O)c1ccc(CSCc2ccccc2Cl)o1 (centres undefined),1,3,0,-8,-3,-2,.,.
C[C@@]12C(=O)N(c3cccc(F)c3)C(=O)N1[C@H](c1ccc(Cl)cc1)[C@@H]1C(=O)N(C3CCCCC3)C(=O)[C@@H]12,.,.,.,.,0,1,.,.
C=C1C(=O)O[C@@H]2C[C@@H](C)[C@@H]3C=CC(=O)[C@@]3(C)[C@@H](OC(=O)CC(=O)O[C@H]3[C@@H]4C(=C)C(=O)O[C@@H]4C[C@@H](C)[C@@H]4C=CC(=O)[C@]43C)[C@H]12,.,.,.,4,98*,94*,99*,99*
COc1ccccc1N=Nc1ccc(O)c2ncccc12,4,5,-18,46,-16,23,.,.
Cc1ccccc1Nc1nc(NCc2ccco2)c2ccccc2n1,-3,-31,0,22,14,-2,.,.
CC(C)(C)c1csc(NC(=O)Cc2cccs2)n1,-3,-1,7,1,4,12,.,.
CCN(CC)C(=S)Nc1cc(C(=O)OC)ccc1C(=O)OC,2,6,-1,43,25*,1,4,-6
N#Cc1c([N+](=O)[O-])cc([N+](=O)[O-])cc1S(=O)(=O)Cc1ccccc1,.,34,57,.,42*,.,84*,98*
O=C1CCC=CCC(CC(=O)N(CCO)Cc2ccccc2)C(=O)NCCO1 (centres undefined),.,6,6,.,.,.,.,.
N/C(=N\OC(=O)COc1ccc2ccccc2c1Br)c1ccccn1,6,-1,-8,21,59*,5,84*,-2
CCOc1ccc(/C(O)=C2\C(=O)C(=O)N(c3ccccn3)C2c2ccccc2F)c(C)c1 (centres undefined),.,.,.,.,34*,.,67*,-5
Cc1cccc(C)c1-n1c(SCC(=O)N2CC(=O)Nc3ccccc32)nc2ccccc2c1=O,2,1,10,3,27*,2,18,1
Cc1cccc(NC(=S)NC(=O)C=Cc2ccccc2)n1,.,2,-4,.,.,.,.,.
O=C(NN=Cc1ccccn1)c1cccnc1,.,4,5,.,.,.,.,.
CC(=O)c1sc(NC(=O)c2c(F)cccc2F)nc1-c1ccccc1,3,7,9,7,25*,-8,21,-8
CSc1sc(-c2ccnc(SCC(=O)C(C)(C)C)n2)c2c1C(=O)CC(C)(C)C2,2,10,15,4,32*,-6,48*,-1
Cc1c(C(=O)Nc2ccncc2)sc2nc(-c3ccc(F)cc3)cn12,1,-7,-5,13,56*,-10,53*,12*
CCN1C[C@]2(COC)CCC(O)[C@@]34C5CC6C(OC)C[C@@](O)(C5C6OC)[C@@](O)(C(OC)C23)C14 (some centres undefined),.,2,-3,.,.,.,.,.
c1ccc(-c2cccc(CNc3nc(-c4ccccn4)nnc3-c3ccccc3)c2)cc1,.,.,.,.,33*,.,36*,25*
CN(Cc1ccc(C(F)(F)F)cc1)C(=O)c1ccc(Oc2ccccc2)cc1,-1,-3,14,.,-3,-4,.,.
O=C1CCN(Cc2ccc(O)cc2)CCN1C(CO)c1ccccc1 (centres undefined),.,4,1,.,.,.,.,.
N#Cc1c(-c2ccco2)nc(SCc2ccc(F)cc2)[nH]c1=O,-3,20,5,6,95*,-1,121*,-7
O=C(Nc1nnc(C2CC2)s1)C1COc2ccccc2O1 (centres undefined),-4,0,-9,14,9,4,.,.
CCCn1c(SCC(=O)Nc2cccc(S(=O)(=O)NC3=NCCCCC3)c2)nc2ccccc2c1=O,3,2,5,38,-6,3,.,.
C=C1C(C)C2C(Cc3ccccc3)NC(=O)C23C(OC(C)=O)C=CC(C)(O)CC(C)CC=CC3C1O (centres undefined),.,.,.,.,40*,.,32*,0
SMILES,SARS 3CLpro inh,RN4220 kill,Sa ugtP lethal,DUSP3 inh,PrPC TRFRET,BJeLR viability,PrPC confirm,LD9 tox
CCOC(=O)N1CCN(C(=O)COc2ccc3ccccc3c2Br)CC1,0,4,-2,7,50*,5,79*,-2
CCc1ccc(C(=O)NNc2ccccc2F)cc1,3,2,2,5,21,-2,.,.
N/C(=N\OC(=O)COc1ccc2ccccc2c1Br)c1cccnc1,2,-1,-8,15,47*,6,78*,3
Cc1ccc(S(=O)(=O)c2cccc(S(=O)(=O)N3CCCC3)c2)cc1S(=O)(=O)N1CCCC1,2,5,5,8,34*,-2,30*,9
CC[C@H](C)[C@@H]1NC(=O)[C@@H](CC(C)C)NC(=O)[C@H](C(C)C)NC(=O)[C@H]2CSSC[C@H](NC1=O)C(=O)N2,.,.,.,.,41*,.,47*,99*
CCCc1noc2c1/C(=N\O)CC(c1ccccc1)C2 (centres undefined),2,.,.,29,24*,4,5,6
O=C(Nc1ccc(F)cc1)c1nc(S(=O)(=O)Cc2ccccc2)ncc1Cl,-2,.,.,-52,66*,36,64*,94*
Cc1ccc(-n2nc3ccc(NC(=S)NC(=O)/C=C/c4ccco4)cc3n2)cc1,2,.,.,-10,65*,1,42*,-5
CC(NC(=O)NCc1ccc(F)cc1)C(=O)O (centres undefined),.,6,4,.,.,.,.,.
CCc1cc(=O)oc2cc(OC(C)=O)cc(OC(C)=O)c12,1,-2,4,11,47*,-3,46*,-6
COc1cc(C)ccc1OCC(=O)Nc1ccccc1N1CCOCC1,.,3,0,.,-2,.,.,.
CNC(=O)[C@@]1(C)C=CC(Cc2ccccc2)N1C(=O)OC (some centres undefined),.,5,-1,.,.,.,.,.
CCOC(=O)CSc1nc(C2CC2)nc2ccccc12,-4,18,5,17,25*,-2,43*,-3
Cc1cccc(Nc2nc(NCc3ccco3)c3ccccc3n2)c1,2,-12,-57,-6,30*,14,31*,29*
Cn1cc(Cl)c(-c2n[nH]c(=S)n2-c2ccccc2)n1,-1,5,3,24,29*,2,45*,-3
CC(=O)c1ccc(O)c(CC=C(C)C)c1,.,7,5,22,-1,9,.,.
CC1CCC2(CC1)C(Nc1cccc(Cl)c1)=NC(=S)N2CC#N (centres undefined),-2,-1,-9,-3,36*,-9,39*,-7
NC(Cc1ccc(F)cc1)c1csc(Nc2ncccn2)n1 (centres undefined),.,.,.,.,59*,.,55*,23*
